Laboratory results reported in PubChem BioAssay (Tox21).
The source made the active and inactive calls. A call without a number means that no potency is given here. The call rests on the fitted dose curve; in most records, active means well fitted inhibition curve with a large enough effect in the repeat runs (not every such curve was filed as active); inconclusive means weak or mixed curves; inactive means flat fitted curve, though single readings scatter.

target: Thyrotropin-releasing hormone receptor (Homo sapiens) (UniProt P34981); assay: qHTS assay to identify small molecule antagonists of the thyrotropin-releasing hormone receptor (TRHR) signaling pathway (AID 1346877); conditions: TRHR-HEK293, TRH-induced calcium fluorescence, antagonist mode; series mostly up to 51.3 µM
Source text: National Center for Advancing Translational Sciences [NCATS]
NIH Chemical Genomics Center [NCGC]
U.S. Environmental Protection Agency [EPA]
National Institutes of Environmental Health Sciences [NIEHS]
National Toxicology Program [NTP]
U.S. Food and Drug Administration [FDA]
Thyrotropin-releasing hormone (TRH) receptor (TRHR) is a G-protein-coupled receptor which binds the tripeptide thyrotropin releasing hormone. TRHR is found in the brain and, when bound by TRH, acts (through phospholipase C) to increase intracellular inositol trisphosphate. It plays a crucial role in the anterior pituitary where it controls the synthesis and secretion of thyroid stimulating hormone and prolactin. The TRHR-Hek293 assay is a cell-based assay, and it has the potential to screen G protein-coupled receptors. A compound/drug can either activate (agonist) or suppress (antagonist) GPCRs that can be monitored by levels of intracellular calcium. In this assay, the Tox21 10K compound library was screened to identify potential TRHR antagonists.
Tox21 Assay Protocol Summary:
The TRHR-Hek293 cells were dispensed at 1500cells/4uL/well in 1536-well black-clear bottom plates using a Multidrop dispenser. After the assay plates were incubated at a 37 C/5% CO2 incubator for 18 hours, 4 uL of Dye-Loading Solution was added to each well. The plates were incubated at 37 C for 2 hours. For agonist mode, 23 nL of compounds dissolved in DMSO, positive controls or DMSO only was transferred to the assay plate by a pin tool. The fluorescence intensity in the plates was measured using FDSS 7000EX kinetic plate reader for 3 min at 1 sec intervals. For antagonist mode, 23 nL of compounds dissolved in DMSO, positive controls or DMSO only was transferred to the assay plate by a pin tool. After 5 min incubation at room temperature, 1 uL of TRH was added on the top of the cell/compound mixtures to achieve a final agonist concentration of 1 nM. The fluorescence intensity in the plates was measured using FDSS 7000EX kinetic plate reader for 3 min at 1 sec intervals. Each test compound was measured at 15 concentrations and in triplicates.

Chain of Thyrotropin-releasing hormone receptor (Homo sapiens) (P34981 whole entry, looked up): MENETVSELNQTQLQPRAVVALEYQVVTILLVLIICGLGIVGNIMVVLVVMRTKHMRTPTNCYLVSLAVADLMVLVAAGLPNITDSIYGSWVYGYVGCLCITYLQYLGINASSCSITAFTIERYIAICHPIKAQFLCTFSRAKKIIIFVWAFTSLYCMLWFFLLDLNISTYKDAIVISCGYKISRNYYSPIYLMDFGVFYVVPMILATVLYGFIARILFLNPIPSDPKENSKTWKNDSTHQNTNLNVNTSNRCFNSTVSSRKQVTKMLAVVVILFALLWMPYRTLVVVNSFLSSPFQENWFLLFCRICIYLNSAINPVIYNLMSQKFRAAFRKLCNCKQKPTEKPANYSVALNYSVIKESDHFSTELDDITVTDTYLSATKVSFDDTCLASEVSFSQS

Compound | Potency
N#Cc1c[nH]cc1-c1cccc2c1OC(F)(F)O2 | inactive
CN1C(=O)[C@@H](NC(=O)c2cc3ccccc3[nH]2)N=C(c2ccccc2)c2ccccc21 | inactive
CCNS(=O)(=O)C(F)(F)C(F)(F)C(F)(F)C(F)(F)C(F)(F)C(F)(F)C(F)(F)C(F)(F)F | inactive
COc1ccc(Cc2nccc3cc(OC)c(OC)cc23)cc1OC | inactive
CC(Cc1ccccc1)N(C)Cc1ccco1 (stereo not given) | inactive
COc1ccc2c3c1O[C@H]1[C@H](O)CC[C@H]4[C@@H](C2)N(C)CC[C@@]341 | inactive
O=C(O)[C@H](O)[C@@H](O)C(=O)O | inactive
CN(C)c1ccc(N)cc1 | inactive
C#CCO | inactive
Oc1ccc([C@H]2CNCc3c2ccc(O)c3O)cc1O | inactive
COP(=S)(OC)Oc1ccc([N+](=O)[O-])c(C)c1 | inactive
c1ccc(N=NNc2ccccc2)cc1 | inactive
COC(=O)c1ccccc1S(=O)(=O)NC(=O)Nc1nc(C)nc(OC)n1 | inactive
CC(C)=CC1C(C(=O)OC(C#N)c2cccc(Oc3ccccc3)c2)C1(C)C (stereo not given) | inactive
CC(C)C(Br)C(=O)NC(N)=O (stereo not given) | inactive
COP(=S)(OC)Oc1nc(Cl)c(Cl)cc1Cl | inactive
Cc1ccc2cc3c(ccc4ccccc43)c3c2c1CC3 | inactive
S=C=Nc1ccccc1 | inactive
CC[N+]1(CC)CCC(OC(=O)C(O)(c2ccccc2)c2ccccc2)C1 (stereo not given) | inactive
CNC(=O)Oc1cc(C)cc(C(C)C)c1 | inactive

Compound | Potency
O=c1[nH]c(Cl)c(Cl)cc1Cl | inactive
O=S1(=O)OCC2C(CO1)C1(Cl)C(Cl)=C(Cl)C2(Cl)C1(Cl)Cl (stereo not given) | inactive
Brc1ccc(Oc2ccc(Br)cc2Br)c(Br)c1 | inactive
[O]=[Cr][O][Cr]=[O] | inactive
O=Cc1ccccc1 | inactive
CCCCON=O | inactive
COP(=O)(OC)Oc1ccc([N+](=O)[O-])cc1 | inactive
Nc1ccccc1-c1ccccc1 | inactive
CCC(C)Br (stereo not given) | inactive
C=Cc1cccc(CCl)c1 | inactive
O=P(Cl)(Cl)Cl | inactive
CCC[CH2][Sn]([CH2]CCC)([CH2]CCC)[CH2]CCC | inactive
NC1CCC(CC2CCC(N)CC2)CC1 (stereo not given) | inactive
C[C@]12Cc3cn[nH]c3C[C@@H]1CC[C@@H]1[C@@H]2CC[C@@]2(C)[C@H]1CC[C@]2(C)O | inactive
O=C1C[C@@H]2OCC=C3CN4CC[C@]56c7ccccc7N1[C@H]5[C@H]2[C@H]3C[C@H]46 | inactive
Clc1ccc(C2(Cn3cncn3)OCCO2)c(Cl)c1 | inactive
COC(=O)N(OC)c1ccccc1COc1ccn(-c2ccc(Cl)cc2)n1 | inactive
Nc1ccc(Cl)cc1C(=O)c1ccccc1F | inactive
CC(C)(C)c1ccc(OP(=O)(Oc2ccccc2)Oc2ccccc2)cc1 | inactive
CC1(C)C(C=C(Cl)Cl)C1C(=O)OC(C#N)c1ccc(F)c(Oc2ccccc2)c1 (stereo not given) | inactive
